Measured values taken from PubChem BioAssay AID504697 (The Scripps Research Institute Molecular Screening Center, 2011).
Values without a mark were called inactive. The source made the active and inactive calls.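 Rule for the calls: active = EC50 at or below 10 µM; inactive = EC50 above 10 µM.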

Test: fluorescence interference artefacts, compound only, dose response, artefact control for cardiac thin filament activator project, biochemical, no RTF in test wells (AID 504697);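 note: emission near 535 nm under roughly 485 nm excitation as for IANBD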
Settings: compound-only fluorescence in RTF assay buffer with Ca2+ (no RTF in test wells), artifact counterscreen

SMILES | EC50
O=C(COc1ccccc1F)NC1CC1 | > 71.5 µM
CC(=O)N1CCc2c(sc(NC(=O)C3CCCN3S(=O)(=O)c3cccs3)c2C(N)=O)C1 (stereo unspecified) | 42.6 µM
N#C/C(=C\c1ccc(N2CCOCC2)o1)C(=O)NC1CCCCC1 | 16.5 µM
Cc1ccc(NC(=O)COc2ccc(/C=N/NC(=O)CSCc3ccccc3)cc2)cc1 | > 71.5 µM
O=C(NC1CCCCC1)c1cccc2c1C(=O)c1ccc(N3CCCC3)cc1S2(=O)=O | > 23.8 µM
COc1c(O)cccc1-c1nnn(CCC(=O)OCC(=O)c2ccccc2)n1 | > 71.5 µM
CSc1ccc(C2C(C(=O)c3ccco3)=C(O)C(=O)N2c2nnc(SC)s2)cc1 (stereo unspecified) | 0.726 µM (active)
O=C(NCc1nnc(SCC(=O)N2CCCCCC2)o1)c1ccco1 | > 71.5 µM
S=c1[nH]nc(-c2ccc(Cl)cc2)n1-c1ccc2c(c1)OCCO2 | > 71.5 µM
Cc1cc2nc(C3CCCN(C(=O)NCc4ccccc4)C3)[nH]c2cc1C (stereo unspecified) | > 71.6 µM
O=C(CCSc1ccccc1)N1CCN(C(=O)c2ccco2)CC1 | > 71.5 µM
CC(C)CNC(=S)NC(=O)c1ccccc1Cl | > 71.4 µM
COc1ccccc1NS(=O)(=O)c1cc([N+](=O)[O-])ccc1N/N=C/c1c(C)[nH]c2ccccc12 | 9.25 µM (active)
CC(=O)Nc1cc(C(=O)NCc2ccco2)ccc1Sc1ccc(F)cc1 | > 71.5 µM
NC(=O)NC(=O)COC(=O)c1cccc(NS(=O)(=O)/C=C/c2ccccc2)c1 | > 71.5 µM
CN(/N=C/c1ccc(N(C)C)cc1)C1=NS(=O)(=O)c2ccccc21 | 22.5 µM
CC1=CC(=C(C#N)C#N)C=C(C)N1Cc1ccc(Cl)cc1 | > 71.5 µM
O=C1c2ccsc2SCCN1Cc1ccc(F)cc1 | > 71.5 µM

SMILES | EC50
Cc1cc(NC(=O)COC(=O)C(Cc2ccccc2)NC(=O)c2ccco2)no1 (stereo unspecified) | > 71.5 µM
O=C(OCCN1C(=O)c2cccc3c(N4CCOCC4)ccc(c23)C1=O)c1ccc(Cl)cc1Cl | 2.52 µM (active)
NC(=O)C1CCN(C(=O)c2ccc(-c3ccccc3)cc2)CC1 | > 71.6 µM
CC(/C=N/Nc1ccc2nncn2n1)=C\c1ccccc1 | > 71.5 µM
C=CCOc1ccc(Br)cc1CNCC | > 71.6 µM
Cn1nccc1NC(=O)Nc1cccc(Cl)c1Cl | > 71.4 µM
C=CCn1c(C)c(/C=C/c2cc[n+](C)cc2)c2ccccc21 | 4.64 µM (active)
CCN(CC)c1ccc(/C=C2\SC(N)=NC2=O)cc1 | 30.6 µM
COc1cc(OC)c(C(=O)OC(C)C(=O)Nc2cccc(C(F)(F)F)c2)cc1OC (stereo unspecified) | > 71.5 µM
O=C(Nc1ccc(C(=O)N2CCOCC2)cc1)Nc1cccc(Cl)c1 | > 71.5 µM
O=C(NC1CCCCC1)c1cc2nc3c(c(C(F)(F)F)n2n1)CCCC3 | > 71.5 µM
COc1ccc(C)cc1NC(=O)C12CCC(C)(C(=O)O1)C2(C)C (stereo unspecified) | > 71.5 µM
CCCNC(=O)Cn1c(=O)/c(=C\c2ccc(-c3ccc([N+](=O)[O-])cc3)o2)s/c1=C\C(=O)C(C)(C)C | 0.335 µM (active)
O=[N+]([O-])c1ccc(NN=Cc2cccc3ccccc23)nc1 | 62.7 µM
Cc1cccn2c(=O)c(/C=C3\SC(=S)N(CC(C)C)C3=O)c(NCCCOC(C)C)nc12 | 0.988 µM (active)
C/C(O)=c1/ccc2cccc3nc(C)nc1c23 | > 23.8 µM
COc1ccc2nc(-c3ccccn3)[nH]c2c1 | > 71.5 µM
N#C/C(=C\c1ccc(N2CCOCC2)o1)c1nc2ccccc2[nH]1 | 1.37 µM (active)
